# Results filed as inconclusive are left out. A call without a number means that no potency is given here. Calls of active or inactive are those of the source. Unless noted, calls come from the whole dose curve; as a rule, active = well fitted curve in the direction sought with a large enough effect; inconclusive = small, poorly fitted or top-dose-only effect, or another doubt; inactive = no such curve, though single readings can be large; an effect the other way counts as inactive or inconclusive.
# Legend:
# [1] = Cell Viability - LYMP2-023 (AID 975);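 note: cellular ATP measured by luciferase luminescence as viability proxy; series mostly up to about 92 µM; nearly all actives have a fitted effect of over 55% in size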
# Outline: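 In this qHTS, ATP-based luciferase luminescence (CellTiter-Glo) is quantified in human lymphoblastoid cells after 24 hr compound treatment at 37 C; tetraoctylammonium bromide serves as positive control. Concentration-response curves are Hill-fitted to give AC50.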
# [2] = Cell Viability - LYMP2-025 (AID 976);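 note: series mostly up to about 92 µM; cells exposed to compound for 24 h at 37 °C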
# Outline: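 Luminescent ATP readout after 24 hr treatment of a human lymphoblastoid line (LYMP2-025, 2500 cells/well, 37 C). Reagent developed 30 min at room temperature; AC50 fitted with the Hill equation.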
# [3] = Cell Viability - LYMP2-006 (AID 978); note: series mostly up to about 92 µM; nearly all actives have a fitted effect of over 60% in size
# Outline: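 Concentration-dependent loss of intracellular ATP in a human lymphoblastoid line after 24 hr treatment at 37 C was measured by CellTiter-Glo luminescence, with AC50 values obtained from standard Hill-equation modelling.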
# [4] = Cell Viability - LYMP2-008 (AID 980);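 note: cells exposed to compound for 24 h at 37 °C; nearly all actives have a fitted effect of over 60% in size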
# Outline: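 Measured: ATP-dependent luminescence, proportional to viable cell number, in human lymphoblastoid cells treated 24 hr with compound in complete culture medium. Values are AC50s from Hill-equation modelling of qHTS titrations.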
# [5] = Cell Viability - LYMP2-012 (AID 982);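 note: cellular ATP by luciferase luminescence where a drop means cytotoxicity; cells exposed to compound for one day before reading; nearly all actives have a fitted effect of over 55% in size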
# [6] = Cell Viability - LYMP2-014 (AID 983);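 note: series mostly up to about 92 µM; cells exposed to compound for 24 h at 37 °C; nearly all actives have a fitted effect of over 50% in size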
# Outline: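 Quantitative HTS in lymphoblastoid cells: 24 hr compound exposure, then CellTiter-Glo ATP luminescence. Positive control was tetraoctylammonium bromide, 6.4pM to 92 uM.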
# [7] = Cell Viability - LYMP2-016 (AID 984); note: nearly all actives have a fitted effect of over 55% in size
# Outline: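 Acute toxicity in a Coriell human lymphoblastoid line is scored as loss of intracellular ATP over 24 h of treatment in complete medium. CellTiter-Glo signal is fitted across concentrations with the Hill equation to give AC50.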
# [8] = Cell Viability - LYMP2-026 (AID 989);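 note: cells exposed to compound for 24 h at 37 °C; nearly all actives have a fitted effect of over 50% in size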
# Outline: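 Acute toxicity screen in complete culture medium, with 24 hr compound exposure at 37 C. Viability read as cellular ATP via luciferase reaction, with tetraoctylammonium bromide (6.4pM to 92 uM) as positive control.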
# [9] = Cell Viability - LYMP1-002 - Assay at 24 hr (AID 993)
# Outline: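 Viability was judged from intracellular ATP using a luciferase read-out, following a 24-hour compound incubation at 37 C of lymphoblastoid cells seeded at 2500 per well. Concentration-response data were fitted to the Hill equation for AC50.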
# [10] = Cell Viability - LYMP1-002 - Assay at 40 hr (AID 994); note: nearly all actives have a fitted effect of over 60% in size
# Outline: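 Concentration-dependent ATP loss after 40 hr treatment at 37 C defined toxicity; AC50 values were obtained by fitting the standard Hill equation.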
# [11] = qHTS Assay for Identification of Small Molecule Inducers of Hypoxia Response (AID 2120; active = well fitted curve in the direction sought with a large enough effect in the signal ratio, with a control signal flat, not every such curve was filed as active; the % refers to the signal ratio)
# Outline: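 HRE-bla ME-180, 2500 cells/well, 0.5% dialyzed FBS medium; cpd titration, 17 h 37 degrees C; CCF4 2.5 h RT; Ex 405, Em 460/530 ratio -> %Activity, AC50.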
# [12] = target: Glucocorticoid receptor (Homo sapiens) (UniProt P04150); assay: qHTS assay for small molecule agonists of glucocorticoid receptor signaling (AID 588532; active = well fitted curve in the direction sought with a large enough effect in the signal ratio, with a control signal flat; the % refers to the signal ratio); conditions: HeLa MMTV-bla, beta-lactamase ratio, agonist, 18 h; stronger effect = higher value; percent of dexamethasone control, DMSO zero
# Outline: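 HeLa GRE-bla reporter cells; 18 h compound exposure at 37 C; 2 h CCF4 loading at room temperature; fluorescence at 460 and 530 nm; EC50 by Hill equation.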
# [13] = target: Glucocorticoid receptor (Homo sapiens) (UniProt P04150); assay: qHTS assay for small molecule antagonists of glucocorticoid receptor signaling (AID 588533; active = well fitted inhibition curve with a large enough effect in the signal ratio, with a control signal flat, not every such curve was filed as active; the % refers to the signal ratio)
# Outline: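 Antagonist-mode qHTS: compound titrations added to GRE-bla HeLa cells, then dexamethasone 2 nM final; 18 h, 37 C. CCF4 FRET fluorescence normalized to dexamethasone and DMSO; IC50 from Hill fit.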
# [14] = target: Vitamin D3 receptor (Homo sapiens) (UniProt P11473); assay: qHTS assay for small molecule antagonists of vitamin D receptor signaling (AID 588541; calls by dose curve;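 note: receptor activated by calcitriol during compound treatment; series mostly up to about 77 µM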)
# Outline: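 VDR-UAS-bla HEK293T cells in 2% charcoal-stripped FBS were stimulated with 1-alpha,25-dihydroxyvitamin D3 (3 nM final) plus compound for 16 h at 37 C. The beta-lactamase CCF4 readout was normalized to 50 nM agonist and DMSO, and Hill fits gave IC50.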
# [15] = target: Vitamin D3 receptor (Homo sapiens) (UniProt P11473); assay: qHTS assay for small molecule agonists of vitamin D receptor signaling (AID 588543; calls by dose curve)
# Outline: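 qHTS in agonist mode: compound titrations stimulate a VDR-driven β-lactamase reporter in HEK293T cells over 16 h at 37 °C. Response normalized to 50 nM 1α,25-dihydroxyvitamin D3 = 100%, DMSO = 0%; Hill fitting gives EC50 and maximal response.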
# [16] = qHTS assay for small molecule agonists of retinoid X receptor alpha signaling (AID 588544; calls by dose curve); conditions: HEK293T RXRa-UAS-bla, beta-lactamase reporter, 18 h; 530 nm emission
# [17] = target: Retinoic acid receptor RXR-alpha (Homo sapiens) (UniProt P19793); assay: as above
# [18] = target: Thyroid hormone receptor beta (Homo sapiens) (UniProt P10828); assay: qHTS assay for small molecule agonists of thyroid hormone receptor beta signaling (AID 588545; calls by dose curve)
# Outline: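 Stimulation of a TR-driven beta-lactamase reporter was quantified in GripTite HEK 293 cells. Compound series ran for 18 hrs; curves were normalized to T3 and DMSO controls and fitted to yield EC50.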
# [19] = qHTS assay for small molecule antagonists of retinoid X receptor alpha signaling (AID 588546; active = well fitted inhibition curve with a large enough effect in the signal ratio, with a control signal flat, not every such curve was filed as active; the % refers to the signal ratio;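 note: cells stimulated with 9-cis-retinoic acid as agonist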); conditions: HEK293T RXRa-UAS-bla, beta-lactamase ratio, antagonist mode; measured here: W530 green channel, cytotoxicity proxy
# Outline: (§1)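 Beta-lactamase reporter inhibition, read as CCF4 fluorescence ratio (ex 405, em 460/530 nm) after 2 h at RT. HEK293T UAS-bla cells, 2500/well, were stimulated with 9-cis-RA at 500 or 100 nM final alongside test compound for 18 h at 37 C.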
# [20] = target: Retinoic acid receptor RXR-alpha (Homo sapiens) (UniProt P19793); assay: as above; conditions: HEK293T RXRa-UAS-bla, beta-lactamase ratio, antagonist mode
# Outline: as §1
# [21] = target: Thyroid hormone receptor beta (Homo sapiens) (UniProt P10828); assay: qHTS assay for small molecule antagonists of thyroid hormone receptor beta signaling (AID 588547; active = well fitted inhibition curve with a large enough effect in the signal ratio, with a control signal flat, not every such curve was filed as active; the % refers to the signal ratio;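 note: cells stimulated with 0.4 nM T3 agonist during compound exposure; series mostly up to about 77 µM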); conditions: TR-UAS-bla HEK293, beta-lactamase ratio, antagonist mode, 18 h
# Outline: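 TR-UAS-bla GripTite HEK293 cells in 2% charcoal/dextran FBS medium; compounds 0.59 nM to 92 uM with T3 at 0.4nM final, 18 h at 37 C. Beta-lactamase read by CCF4 fluorescence (460/530 nm); Hill fits gave IC50 and efficacy.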
# [22] = target: Voltage-gated inwardly rectifying potassium channel KCNH2 (Homo sapiens) (UniProt Q12809); assay: qHTS Assay for Small Molecule Inhibitors of the Human hERG Channel Activity (AID 588834);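 note: U2OS cells transduced with hERG by BacMam; top concentration of the series differs between compounds; lower thallium flux fluorescence means stronger hERG block; nearly all actives have a fitted effect of over 50% in size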
# Outline: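 Cells were infected with hERG-BacMam virus for 4 hrs at room temperature, grown overnight, then seeded at 2000/well. After dye loading and roughly 10 min compound treatment, thallium influx was triggered and fluorescence recorded.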
# [23] = qHTS assay for small molecule agonists of the antioxidant response element (ARE) signaling pathway (AID 651741; active = well fitted activation curve with a large enough effect in the signal ratio; the % refers to the signal ratio; note: potency is the fitted concentration of half-maximal effect)
# Outline: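 HepG2 ARE-bla reporter cells, 2,000/well; 5 h settle at 37 C/5% CO2; compound pin transfer (23 nL, DMSO); 16 h at 37 C; LiveBLAzer B/G FRET substrate, 2 h RT; fluorescence intensity read.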
# [24] = qHTS assay for small molecule activators of the nuclear factor-kappa B (NF-kB) signaling pathway (AID 651749; active = well fitted activation curve with a large enough effect in the signal ratio; the % refers to the signal ratio; note: series mostly up to about 77 µM); conditions: NF-kB-bla ME-180 cells, beta-lactamase FRET ratio, 16 h; stronger effect = higher value
# Outline: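 NF-kB-bla ME-180 cells, 2,000/well; 23 nL compound or DMSO pinned; 16 hr, 37C/5% CO2; beta-lactamase FRET read-out.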
# [25] = qHTS assay for small molecule disruptors of the mitochondrial membrane potential - 1 hr assay (AID 651754; calls by dose curve; note: nearly all actives have a fitted effect of over 35% in size)
# Outline: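 In this qHTS format, a 1 hr compound treatment of HepG2 cells precedes Mito-MPS staining, and membrane potential is judged from aggregate (red) against monomer (green) fluorescence intensity.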
# [26] = qHTS assay for small molecule disruptors of the mitochondrial membrane potential - 5 hr assay (AID 651755; calls by dose curve; note: nearly all actives have a fitted effect of over 40% in size)
# Outline: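 Read-out: ratiometric Mito-MPS fluorescence, green monomer (ex 490/em 535) vs red mitochondrial aggregate (ex 540/em 590). HepG2 cells treated 5 hr at 37C before 30 min dye loading.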
# [27] = target: Peroxisome proliferator-activated receptor alpha (Homo sapiens) (UniProt Q07869); assay: qHTS assay for small molecule agonists of the peroxisome proliferator-activated receptor alpha (PPARalpha) signaling pathway (AID 651778); conditions: PathHunter PPARalpha complementation, chemiluminescence, 6 h; stronger effect = higher value
# Outline: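 Enzyme-fragment complementation assay in which ligand-bound PPARalpha translocates and forms an active enzyme that generates chemiluminescence. Cells were plated overnight, exposed to compound for 6 hr at 37 C, and then given detection reagent for 60 min at room temperature.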
# [28] = target: Nuclear receptor ROR-gamma (Homo sapiens) (UniProt P51449); assay: qHTS assay for small molecule antagonists of the retinoid-related orphan receptor gamma (ROR-gamma) signaling pathway (AID 651802); note: potency is the fitted concentration of half-maximal effect; nearly all actives have a fitted effect of over 60% in size
# Outline: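 Doxycycline-induced reporter activity in engineered CHO cells (TET-inducible ROR, RORE-LUC) was measured by luminescence after 16hr compound exposure at 37C.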
# [29] = qHTS assay for small molecule agonists of the antioxidant response element (ARE) signaling pathway measured by Nrf2-dependant transcriptional activity (AID 720636; active = well fitted curve in the direction sought with a large enough effect in the repeat runs; an effect the other way counts as inactive or inconclusive)
# Outline: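 ARE-luc HepG2 cells carrying an Nrf2-responsive luciferase reporter, in medium with 1% dialyzed FBS, exposed to compound for 16 hr at 37 C, 5% CO2. Luminescence read 30 min after ONE-Glo addition.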
# [30] = qHTS assay for small molecule agonists of the antioxidant response element (ARE) signaling pathway measured by Nrf2-dependant transcriptional activity - cell viability counter screen (AID 720653; active = well fitted curve in the direction sought with a large enough effect in the repeat runs; an effect the other way counts as inactive or inconclusive); conditions: ARE-bla HepG2 viability, CellTiter-Glo ATP luminescence, 16 h; stronger effect = lower value
# Outline: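 ARE-bla HepG2 cells treated with compounds for 16 h at 37C; this counter screen measures viability as intracellular ATP by CellTiter-Glo luminescence after 30 min at room temperature.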
# [31] = qHTS assay for cell viability of HEK293 cells (AID 743288); conditions: ATP luminescence (CellTiter-Glo), 18 h, stronger effect = lower value; note: nearly all actives have a fitted effect of over 50% in size
# Outline: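 Quantitative high-throughput screen: compounds were pinned onto parental HEK293 cells (2,000 per well) after a minimum 5 h settling at 37 C, incubated 18 h at 37 C, and intracellular ATP measured by luciferase luminescence.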
# [32] = qHTS assay for cell viability of the p53RE-bla HCT-116 cell line (AID 743292); note: nearly all actives have a fitted effect of over 55% in size
# Outline: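 CellSensor p53RE-bla HCT-116 cells (4,000/well) pre-incubated 5 h at 37 C, then exposed to compounds in DMSO for 16 h at 37 C. Viability read as ATP content by CellTiter-Glo luminescence after 30 min at room temperature.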
# [33] = target: Nuclear receptor subfamily 1 group I member 2 (Rattus norvegicus) (UniProt Q9R1A7); assay: qHTS assay for small molecule activators of the rat pregnane X receptor (rPXR) signaling pathway (AID 651751; call rule not given here); conditions: rPXR reporter cells, luciferase (One-Glo), 24 h
# [34] = qHTS assay for small molecule activators of the human pregnane X receptor (PXR) signaling pathway (AID 720659; call rule not given here)
# Chain of Thyroid hormone receptor beta (Homo sapiens) (P10828 whole entry, looked up): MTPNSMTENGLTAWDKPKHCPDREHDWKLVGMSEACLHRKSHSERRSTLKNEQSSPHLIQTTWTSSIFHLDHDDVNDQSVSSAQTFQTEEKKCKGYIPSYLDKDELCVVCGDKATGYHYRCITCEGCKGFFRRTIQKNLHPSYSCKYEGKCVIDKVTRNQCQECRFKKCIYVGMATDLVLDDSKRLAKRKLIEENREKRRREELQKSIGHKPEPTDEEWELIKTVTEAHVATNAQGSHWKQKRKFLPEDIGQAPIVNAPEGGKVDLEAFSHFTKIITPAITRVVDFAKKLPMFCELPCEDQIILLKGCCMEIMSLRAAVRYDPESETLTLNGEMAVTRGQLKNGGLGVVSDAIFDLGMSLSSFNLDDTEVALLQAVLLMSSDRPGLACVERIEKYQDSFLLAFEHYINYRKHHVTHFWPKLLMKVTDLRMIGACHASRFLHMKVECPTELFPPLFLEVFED
# Chain of Glucocorticoid receptor (Homo sapiens) (P04150 whole entry, looked up): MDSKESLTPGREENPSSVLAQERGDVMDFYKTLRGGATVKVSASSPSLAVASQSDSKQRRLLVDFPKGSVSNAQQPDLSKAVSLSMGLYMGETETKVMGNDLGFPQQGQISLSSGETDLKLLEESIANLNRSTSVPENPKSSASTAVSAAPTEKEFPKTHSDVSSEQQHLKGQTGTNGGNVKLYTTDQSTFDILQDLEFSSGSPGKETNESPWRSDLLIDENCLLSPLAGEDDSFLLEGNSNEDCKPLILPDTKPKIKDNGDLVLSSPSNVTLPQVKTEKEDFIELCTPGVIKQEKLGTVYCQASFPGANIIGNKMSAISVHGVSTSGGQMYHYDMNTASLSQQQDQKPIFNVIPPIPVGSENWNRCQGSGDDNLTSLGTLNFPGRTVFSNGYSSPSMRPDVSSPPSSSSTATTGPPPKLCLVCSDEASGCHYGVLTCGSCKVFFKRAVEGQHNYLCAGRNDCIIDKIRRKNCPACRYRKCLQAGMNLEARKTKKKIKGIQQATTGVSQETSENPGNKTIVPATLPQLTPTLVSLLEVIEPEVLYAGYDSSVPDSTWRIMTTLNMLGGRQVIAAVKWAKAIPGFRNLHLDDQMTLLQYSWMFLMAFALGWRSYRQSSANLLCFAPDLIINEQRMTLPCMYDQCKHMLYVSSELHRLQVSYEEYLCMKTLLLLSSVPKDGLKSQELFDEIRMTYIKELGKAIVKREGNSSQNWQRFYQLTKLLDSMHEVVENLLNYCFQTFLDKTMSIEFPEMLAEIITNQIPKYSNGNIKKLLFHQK
# Chain of Retinoic acid receptor RXR-alpha (Homo sapiens) (P19793 whole entry, looked up): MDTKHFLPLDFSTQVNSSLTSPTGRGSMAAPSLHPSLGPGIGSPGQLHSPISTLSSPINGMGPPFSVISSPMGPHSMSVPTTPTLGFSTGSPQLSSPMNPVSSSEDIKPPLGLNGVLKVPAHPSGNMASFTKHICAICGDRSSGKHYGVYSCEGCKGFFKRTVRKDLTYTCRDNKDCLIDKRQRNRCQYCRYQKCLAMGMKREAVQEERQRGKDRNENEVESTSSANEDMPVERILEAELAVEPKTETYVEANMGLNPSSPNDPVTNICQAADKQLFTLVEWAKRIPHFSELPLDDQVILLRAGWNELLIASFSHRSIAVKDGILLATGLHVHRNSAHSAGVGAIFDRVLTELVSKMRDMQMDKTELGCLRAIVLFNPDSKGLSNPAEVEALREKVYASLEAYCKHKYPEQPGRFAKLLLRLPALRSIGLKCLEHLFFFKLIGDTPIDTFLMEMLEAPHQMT
# Chain of Vitamin D3 receptor (Homo sapiens) (P11473 whole entry, looked up): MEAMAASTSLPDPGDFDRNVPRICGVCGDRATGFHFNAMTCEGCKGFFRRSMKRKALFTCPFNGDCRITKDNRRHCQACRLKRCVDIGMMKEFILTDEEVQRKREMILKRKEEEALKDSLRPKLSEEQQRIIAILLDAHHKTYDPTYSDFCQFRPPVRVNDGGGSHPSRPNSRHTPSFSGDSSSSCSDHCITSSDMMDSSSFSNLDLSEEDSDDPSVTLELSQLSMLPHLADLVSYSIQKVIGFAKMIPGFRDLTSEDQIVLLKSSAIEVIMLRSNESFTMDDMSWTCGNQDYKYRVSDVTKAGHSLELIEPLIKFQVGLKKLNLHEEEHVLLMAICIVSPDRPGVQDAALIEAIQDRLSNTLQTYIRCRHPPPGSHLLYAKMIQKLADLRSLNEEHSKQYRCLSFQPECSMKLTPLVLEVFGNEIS
# Chain of Voltage-gated inwardly rectifying potassium channel KCNH2 (Homo sapiens) (Q12809 whole entry, looked up): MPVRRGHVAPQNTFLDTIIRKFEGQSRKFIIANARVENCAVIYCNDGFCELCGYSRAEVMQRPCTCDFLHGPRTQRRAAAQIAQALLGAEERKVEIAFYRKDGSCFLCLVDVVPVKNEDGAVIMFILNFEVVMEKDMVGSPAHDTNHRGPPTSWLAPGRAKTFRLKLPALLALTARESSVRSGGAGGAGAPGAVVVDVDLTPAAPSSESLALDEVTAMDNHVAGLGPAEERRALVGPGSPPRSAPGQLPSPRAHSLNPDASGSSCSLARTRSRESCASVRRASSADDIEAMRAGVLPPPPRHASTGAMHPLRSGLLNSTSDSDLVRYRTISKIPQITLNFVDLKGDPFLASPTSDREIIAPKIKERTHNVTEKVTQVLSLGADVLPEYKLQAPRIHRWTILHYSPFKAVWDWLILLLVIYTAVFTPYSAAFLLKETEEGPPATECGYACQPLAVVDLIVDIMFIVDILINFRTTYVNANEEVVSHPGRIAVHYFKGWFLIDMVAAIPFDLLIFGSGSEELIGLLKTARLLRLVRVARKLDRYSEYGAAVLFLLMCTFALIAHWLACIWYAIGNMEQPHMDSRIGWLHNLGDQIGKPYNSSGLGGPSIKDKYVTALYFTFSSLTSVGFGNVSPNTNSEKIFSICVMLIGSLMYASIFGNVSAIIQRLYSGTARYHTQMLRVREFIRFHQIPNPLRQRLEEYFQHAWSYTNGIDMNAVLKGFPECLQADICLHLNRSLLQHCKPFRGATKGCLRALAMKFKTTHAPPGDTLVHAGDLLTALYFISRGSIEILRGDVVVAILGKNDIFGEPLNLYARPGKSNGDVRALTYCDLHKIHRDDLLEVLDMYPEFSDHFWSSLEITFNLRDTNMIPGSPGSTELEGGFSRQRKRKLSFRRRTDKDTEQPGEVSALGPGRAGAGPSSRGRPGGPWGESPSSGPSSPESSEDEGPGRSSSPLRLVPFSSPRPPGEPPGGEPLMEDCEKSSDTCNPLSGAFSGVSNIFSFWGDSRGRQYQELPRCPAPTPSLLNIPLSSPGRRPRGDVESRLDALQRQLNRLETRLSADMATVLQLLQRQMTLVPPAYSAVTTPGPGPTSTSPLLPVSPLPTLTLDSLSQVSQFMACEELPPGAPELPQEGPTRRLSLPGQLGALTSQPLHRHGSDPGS
# Chain of Peroxisome proliferator-activated receptor alpha (Homo sapiens) (Q07869 whole entry, looked up, the tested form may be a part): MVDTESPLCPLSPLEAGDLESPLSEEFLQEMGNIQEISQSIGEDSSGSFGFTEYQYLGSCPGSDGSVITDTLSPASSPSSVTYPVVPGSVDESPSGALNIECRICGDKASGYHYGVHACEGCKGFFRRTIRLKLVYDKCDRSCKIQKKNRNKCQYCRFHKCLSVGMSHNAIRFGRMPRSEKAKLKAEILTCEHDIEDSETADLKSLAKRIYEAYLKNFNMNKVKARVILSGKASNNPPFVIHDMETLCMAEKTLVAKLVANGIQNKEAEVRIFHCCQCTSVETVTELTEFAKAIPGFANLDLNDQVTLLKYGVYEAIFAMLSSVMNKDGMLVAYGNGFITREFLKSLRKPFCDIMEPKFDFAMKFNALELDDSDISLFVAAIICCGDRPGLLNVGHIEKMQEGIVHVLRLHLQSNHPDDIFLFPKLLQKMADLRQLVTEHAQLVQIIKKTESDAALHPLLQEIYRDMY
# Chain of Nuclear receptor subfamily 1 group I member 2 (Rattus norvegicus) (Q9R1A7 whole entry, looked up): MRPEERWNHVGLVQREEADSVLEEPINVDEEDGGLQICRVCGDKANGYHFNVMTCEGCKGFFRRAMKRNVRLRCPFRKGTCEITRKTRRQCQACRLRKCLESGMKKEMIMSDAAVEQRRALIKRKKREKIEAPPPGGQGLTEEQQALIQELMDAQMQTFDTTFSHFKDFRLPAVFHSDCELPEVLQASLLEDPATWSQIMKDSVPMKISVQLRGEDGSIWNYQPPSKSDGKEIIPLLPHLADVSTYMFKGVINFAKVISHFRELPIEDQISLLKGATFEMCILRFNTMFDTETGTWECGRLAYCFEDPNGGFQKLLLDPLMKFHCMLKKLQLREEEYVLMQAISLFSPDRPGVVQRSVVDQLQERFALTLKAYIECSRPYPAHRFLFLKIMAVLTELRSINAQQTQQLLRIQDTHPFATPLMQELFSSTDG
# Chain of Nuclear receptor ROR-gamma (Homo sapiens) (P51449 whole entry, looked up): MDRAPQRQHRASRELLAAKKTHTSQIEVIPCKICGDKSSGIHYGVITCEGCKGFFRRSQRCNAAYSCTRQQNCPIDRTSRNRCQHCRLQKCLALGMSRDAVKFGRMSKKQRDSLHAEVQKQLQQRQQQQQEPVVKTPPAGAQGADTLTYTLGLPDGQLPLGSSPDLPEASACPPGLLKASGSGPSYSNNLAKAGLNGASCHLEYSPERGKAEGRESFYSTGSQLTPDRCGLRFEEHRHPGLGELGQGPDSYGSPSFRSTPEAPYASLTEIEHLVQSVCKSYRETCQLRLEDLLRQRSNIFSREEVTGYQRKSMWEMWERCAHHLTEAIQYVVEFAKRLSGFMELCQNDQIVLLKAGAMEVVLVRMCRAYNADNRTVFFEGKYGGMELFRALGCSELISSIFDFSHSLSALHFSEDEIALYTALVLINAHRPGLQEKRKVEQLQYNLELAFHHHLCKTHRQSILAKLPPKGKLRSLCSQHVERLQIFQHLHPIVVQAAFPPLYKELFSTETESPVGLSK
smiles,measurement,setting,value
O=[N+]([O-])c1cccc(CCl)c1,Potency,[1],inactive
same,Potency,[2],inactive
same,Potency,[3],inactive
same,Potency,[4],inactive
same,Potency,[5],inactive
same,Potency,[6],inactive
same,Potency,[7],inactive
same,Potency,[8],inactive
same,Potency,[9],inactive
same,Potency,[10],inactive
same,Potency,[11],inactive
same,activation,[12],5.78% (inactive)
same,outcome,[13],inactive
same,outcome,[14],inactive
same,outcome,[15],inactive
same,max response,[16],10.9%
same,outcome,[17],inactive
same,Potency,[18],inactive
same,max response,[19],8.94%
same,max response,[20],-0.788% (inactive)
same,activity change % (negative = inhibition),[21],-16.3% (inactive)
same,Potency,[22],inactive
same,Potency,[23],42.2 µM (active)
same,activation,[24],1.19% (inactive)
same,Potency,[25],inactive
same,Potency,[26],inactive
same,max response,[27],0.189% (inactive)
same,Potency,[28],33.5 µM (active)
same,Potency,[29],inactive
same,max response,[30],-3.2% (inactive)
same,max response,[31],-20.5% (inactive)
same,Potency,[32],inactive
same,max response,[33],-4.81% (inactive)
same,outcome,[34],inactive

# Reference: PubChem BioAssay (NCATS)
